# A selection: hits, their analogues and other compounds. The true share with any hit is near 27%.
# CYP2C9 act: increases human cytochrome P450 2C9 activity; actives 1.4% (n = 96,000); P11712; recombinant CYP2C9, luciferin-H conversion, luminescence; stronger effect = higher value; factor 1 = untreated enzyme, 0 = blocked; activation factor at 5 µM;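 active = activation factor of 2 or more for CYP2C9 at a 5 µM dose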;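 note: 0 = sulfaphenazole-blocked wells and 1 = vehicle-only wells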
# CYP2C9 inhib: blocks human cytochrome P450 2C9 | P11712 | CYP2C9 Supersomes, luciferin-H conversion, luminescence | inhibition, % at 5 µM | actives 20% (n = 96,000);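 active = blocking of liver enzyme CYP2C9 beyond about 50% at 5 µM, limit read from the data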
# Cav3 T inh: human Cav3.2 channel inhibition, primary screen; Cav3.2-expressing cells, Fluo-4 calcium fluorescence FDSS; stronger effect = lower value; actives 4% (n = 100,000); O95180; B-score at 10 µM;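 active = single-dose well whose peak fluorescence ratio is a statistical outlier from its plate by either plate-standardised score or position-corrected B-score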
# CYP2C19 inh: human CYP2C19 inhibition. P33261. CYP2C19 Supersomes, luciferin-H EGE luminescence, 30 min. inhibition, % at 5 µM. actives 21% (n = 96,000). AID 778;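 active = CYP2C19 inhibition above a set limit at 5 µM in the primary screen, cut at about 50% in these data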;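 note: plate controls were negative control wells for no effect and 2.5 mM tranylcypromine positive control for full effect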
# CYP2C19 activ: activators of human cytochrome P450 2C19 | activation factor at 5 µM | 96,000 tested, under 10 active | P33261 | AID 1025 | recombinant CYP2C19, luciferin-H EGE luminescence; stronger effect = higher value; 0 = fully inhibited enzyme, 1 = untreated enzyme;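 active = activation factor of at least 2 at 5 µM in the primary screen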;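 note: 0 = wells with 2.5 mM tranylcypromine and 1 = vehicle-only wells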
# The depositor's hits bear a star; x = not tested or not shown.
SMILES,CYP2C9 act,CYP2C9 inhib,Cav3 T inh,CYP2C19 inh,CYP2C19 activ
O=C(c1ccc(Cl)cc1)N1CCCC(c2ccccc2)=N1,0.8,20,-1.8,29,0.7
CSc1sc(C)cc1C1C(C#N)=C(N)N(c2cccnc2)C2=C1C(=O)CC(C)(C)C2 (stereo unspecified),0.9,12,2.3,-2,1
CCC(=O)N1CCN(c2ccccc2NC(=O)COc2cccc(C)c2)CC1,0.4,58*,-2.2,40,0.6
CCn1c(SCc2nc(-c3ccccc3)no2)nc2ccccc21,1,-2,-3.4*,88*,0.1
CCC(=O)Nc1cc2c(C)cc(=O)oc2cc1C,0.9,7,-2.5,14,0.9
O=C(O)CCCCCCCCCCCc1ccccc1,x,x,-1.9,x,x
COCc1c(C(=O)OCC(=O)N2c3ccccc3NC(=O)C2(C)C)oc2ccccc12,0.7,31,0.16,12,0.9
COc1ccc(-c2nc(NC(=O)C3CCN(c4nc5ccccc5o4)CC3)sc2C)cc1,0.5,51*,-2.6,29,0.7
O=C(CN(C1CCCCC1)S(=O)(=O)c1ccc(Cl)cc1)NCc1cccnc1,0.1,92*,-0.014,100*,0
Cc1cccc(NC(=O)c2cc3ccccc3o2)c1,x,x,-2.7,x,x
CN1CCN(C(=O)CN(c2cc(C(F)(F)F)ccc2Cl)S(C)(=O)=O)CC1,1,0,x,28,0.7
CCCCOC(=O)c1ccc(-c2ccc(/C=N/NC(=S)NCC)o2)cc1,0.8,24,0.24,14,0.9
Cc1nnc(NC(=O)COc2ccc3c(C)cc(=O)oc3c2)s1,0.3,73*,x,27,0.7
N#C/C(=C\c1ccc(-c2cccc(Cl)c2)o1)C(=O)Nc1cccc2cccnc12,1.3,-26,-0.87,-2,1
COc1cccc(C2=CC(c3ccc(OC)c(OC)c3OC)n3nnnc3N2)c1 (stereo unspecified),0.2,81*,0.16,52*,0.5
CCc1nnc(NC(=O)CSc2nnc3scc(-c4ccc(C)cc4)n23)s1,x,x,1.3,x,x
O=C(C1CC1)N1CCc2cc(Br)cc(S(=O)(=O)N3CCOCC3)c21,0.3,72*,1.7,35,0.6
CS(=O)(=O)N1CCCC(C(=O)NCc2ccc(F)cc2Cl)C1 (stereo unspecified),1.1,-13,0.63,8,0.9
Cc1ccc(NC(=O)c2ccc(-c3nn(C)c(=O)c4ccccc34)cc2)cc1,0.4,57*,0.88,25,0.7
COc1ccccc1NC(=O)CN1CCC(n2c(C)nc3cc(F)ccc32)CC1,1,3,1.2,37,0.6
COc1cc(C2C3C(=O)N(Cc4ccccc4)C(=O)C3ON2c2ccccc2)cc(OC)c1O (stereo unspecified),0.4,56*,-1.7,19,0.8
COc1ccc(CCn2c(C)c(C(C)=O)c3cc(OC(=O)c4ccco4)ccc32)cc1OC,0.1,87*,1.7,83*,0.2
CCc1nc(-c2ccccc2O)n(-c2ccccc2)n1,0.8,18,0.039,74*,0.3
Cc1ccc(S(=O)(=O)N2CCN(Cc3nc4ccccc4n3C)CC2)cc1,0.8,18,-0.58,8,0.9
CCc1ccc(S(=O)(=O)NCCc2cn3ccsc3n2)s1,0.5,48,-0.031,68*,0.3
SMILES,CYP2C9 act,CYP2C9 inhib,Cav3 T inh,CYP2C19 inh,CYP2C19 activ
COC(=O)C1C(=O)c2c([nH]c(C(=O)OC3CCCC3)c2C)CC1C (stereo unspecified),0.6,37,-0.3,-1,1
CCOC(=O)C1=C(c2ccccc2)N(C)C(=O)NC1c1ccc(OC(F)F)c(OC)c1 (stereo unspecified),0.2,83*,-8.6*,69*,0.3
Cc1cccc(N(C(=O)Cn2nnc3ccccc32)C(C(=O)NC(C)(C)C)c2ccsc2)c1 (stereo unspecified),1,-1,-0.047,0,1
CC1CCN(S(=O)(=O)c2ccc(NC(=O)CN3CCN(c4ccccc4)CC3)cc2)CC1,1,-2,-0.37,-14,1.1
O=[N+]([O-])c1ccc(Oc2cccc(F)c2)c2ccncc12,0.2,83*,-0.12,85*,0.1
O=c1[nH]c(C2CCCN(S(=O)(=O)c3ccccc3)C2)nc2c1nnn2Cc1ccccc1 (stereo unspecified),0.2,81*,-1.8,44,0.6
O=C(O)c1ccccc1N=Nc1ccc(O)cc1,x,x,0.46,x,x
Cc1nc(-c2cccc(NS(=O)(=O)c3ccc4ccccc4c3)c2)cs1,1.6,-59,-2.4,32,0.7

# Assay outcomes (PubChem BioAssay)
